In PubChem BioAssay (NCATS) one finds Potency data, which are given here for 40 compounds.

SMILES strings stand for the structures. Records with an inconclusive call do not appear. Where a call stands in place of a potency, no number is given. Activity calls are given as the source filed them. Calls come from the whole dose curve; as a rule, active = well fitted inhibition curve with a large enough effect; inconclusive = small, poorly fitted or top-dose-only effect; inactive = flat fitted curve, though single readings scatter.
Potency is the fitted concentration of half-maximal effect.

In this assay the test system is astro (control astrocytes). The assay can be described thus: Drug repurposing screens with cells derived from glioblastoma tumor samples (AID 1345199). Note: nearly all actives have a fitted effect of over 40% in size. The note with it: viability, ATP luminescence, 48 h; series mostly up to 45.9 µM. The procedure: CD133+ cells were isolated from GBM patient biopsies and cultured as neurospheres. Neurospheres from four patients were used to screen the NCATS pharmaceutical collection (NPC) library of approved drugs and bioactive compounds. […] The neurospheres were incubated with drugs for 48 hours in 1536-well format, then assayed with an ATP content cell viability assay. […] These hits were cherry picked to confirm activity in the four original GBM lines screened plus three other slower growing GMB lines (unable to yield enough cells for a full primary screen). Variable activities of the confirmed primary hits in the different GBM patient lines were observed. The patient line 206 responded to the greatest number of compounds and line 923 responded to the least amount of active compounds.
For `CCN(CC)CCN1C(=O)CN=C(c2ccccc2F)c2cc(Cl)ccc21`, the Potency result is “inactive”.

Consider `CNCC(O)c1ccc(O)cc1` (stereo not given), for which the Potency entry is “inactive”.

Regarding `NCC(O)c1ccc(O)cc1` (stereo not given), the Potency result is “inactive”.

For `CCN(CC)C(=O)N[C@@H]1C=C2c3cccc4[nH]cc(c34)C[C@@H]2N(C)C1`, the Potency entry was “inactive”.

For `NCCc1cc(O)c(O)cc1O`, the Potency result is “inactive”.

In the case of `CC(C)CC(N(C)C)C1(c2ccc(Cl)cc2)CCC1` (stereo not given), the Potency result was “inactive”.

For the compound `Nc1ccncc1`, the Potency result was “inactive”.

In the case of `CCOP(=S)(OCC)Oc1cc(C)nc(C(C)C)n1`, the Potency result is “inactive”.

Consider `COc1ccc(C(CN(C)C)C2(O)CCCCC2)cc1` (stereo not given), for which the Potency entry is “inactive”.

As to `OCCOc1ccccc1`, the Potency result is “inactive”.

For the compound `Cc1cccc(C)c1NC1=NCCCS1`, the Potency result is “inactive”.

Take `FC(F)(F)c1cccc(C2=CCN(CCc3ccc4ccccc4c3)CC2)c1`: the Potency entry was “inactive”.

`CC(=O)[C@H]1CC[C@H]2[C@@H]3CC[C@H]4C[C@H](O)CC[C@]4(C)[C@H]3C(=O)C[C@]12C`: the Potency result is “inactive”.

For the compound `CCC(COC(=O)c1cc(OC)c(OC)c(OC)c1)(c1ccccc1)N(C)C` (stereo not given), the Potency entry was “inactive”.

Take `COc1ccccc1N1CCNCC1`: the Potency result was “inactive”.

On to `CCN(CC)CCOC(=O)C(O)(c1ccccc1)c1ccccc1`, for which the Potency result is “inactive”.

For `CC(=O)[C@H]1CC[C@H]2[C@@H]3CC[C@H]4C[C@](C)(O)CC[C@]4(C)[C@H]3CC[C@]12C`, the Potency result is “inactive”.

In the case of `CC(C)(C)NCC(O)c1cc(Cl)c(N)c(Cl)c1` (stereo not given), the Potency result is “inactive”.

In the case of `C=CCN1CC[C@]23c4c5ccc(O)c4O[C@H]2C(=O)CC[C@@]3(O)[C@H]1C5`, the Potency entry was “inactive”.

For the compound `N[C@@H](Cc1ccc(Oc2cc(I)c(O)c(I)c2)c(I)c1)C(=O)O`, the Potency entry was “inactive”.

As to `C=C(C)[C@H]1Cc2c(ccc3c2O[C@@H]2COc4cc(OC)c(OC)cc4[C@@H]2C3=O)O1`, the Potency was 0.562 µM (active).

Regarding `CC(C)(N)Cc1ccc(Cl)cc1`, the Potency entry was “inactive”.

Regarding `Clc1ccc(CCC(Cn2ccnc2)Sc2c(Cl)cccc2Cl)cc1` (stereo not given), the Potency entry is “inactive”.

Consider `N[C@@H]1C[C@H]1c1ccccc1`, for which the Potency result was “inactive”.

For the compound `CC[N+]1(C)CCCC(OC(=O)C(O)(c2ccccc2)c2ccccc2)C1` (stereo not given), the Potency result was “inactive”.

On to `Fc1ccc(C(OCCN2CCN(CCCc3ccccc3)CC2)c2ccc(F)cc2)cc1`, for which the Potency was 22.4 µM (active).

As to `CN1CCN(C(=O)O[C@H]2c3nccnc3C(=O)N2c2ccc(Cl)cn2)CC1`, the Potency result is “inactive”.

As for `Cc1cccc(C)c1NC(=O)CN1CCCC1=O`, the Potency entry is “inactive”.

On to `C[C@]12C/C(=C/O)C(=O)C[C@@H]1CC[C@@H]1[C@@H]2CC[C@@]2(C)[C@H]1CC[C@]2(C)O`, for which the Potency entry was “inactive”.

For the compound `O=[N+]([O-])c1cc([As](=O)(O)O)ccc1O`, the Potency result was “inactive”.

As to `Cn1c(CCCC(=O)O)nc2cc(N(CCCl)CCCl)ccc21`, the Potency entry is “inactive”.

On to `CC(CCc1ccccc1)NC(C)C(O)c1ccc(O)cc1` (stereo not given), for which the Potency result is “inactive”.

With `O=c1[nH]c2ccccc2n1C1CCN(CCCC(c2ccc(F)cc2)c2ccc(F)cc2)CC1`, the Potency is 17.8 µM (active).

Turning to `c1ccc2c(c1)Nc1ccccc1S2`, the Potency result is “inactive”.

Consider `C[C@H]1O[C@@H](O[C@H]2[C@@H](O)C[C@H](O[C@H]3[C@@H](O)C[C@H](O[C@H]4CC[C@@]5(C)[C@H](CC[C@@H]6[C@@H]5CC[C@]5(C)[C@@H](C7=CC(=O)OC7)CC[C@]65O)C4)O[C@@H]3C)O[C@@H]2C)C[C@H](O)[C@@H]1O`, for which the Potency is 0.1 µM (active).

In the case of `Clc1cccc(N2CCNCC2)c1`, the Potency result is “inactive”.

Take `Oc1cc(Cl)ccc1Oc1ccc(Cl)cc1Cl`: the Potency was 28.2 µM (active).

Take `NP(N)(=O)NC(=O)c1ccc(F)cc1`: the Potency result was “inactive”.

With `C#CCOC(C(=O)OCCN(C)C)(c1ccccc1)c1ccccc1`, the Potency entry is “inactive”.

On to `CN1C[C@H](CNC(=O)OCc2ccccc2)C[C@@H]2c3cccc4c3c(cn4C)C[C@H]21`, for which the Potency entry is “inactive”.
